Measured values taken from the supplement of paper PMC3334620.
Whole data set: some 33,000 sequences, median “E-score (-0.5 to 0.5)” near -0.043, cut for the highest 2% near 0.37. The sample holds the highest values, similar sequences and a random draw of the others, so the mix is not that of the screen.

biological target: T1, Upc2 (UniProt Q12151); experiment: PBM E-score (8-mer binding enrichment) (E-score (-0.5 to 0.5)); higher = stronger / more preferred TF binding; details: protein concentration: 200 nM; construct: GST-full length
T1 sequence: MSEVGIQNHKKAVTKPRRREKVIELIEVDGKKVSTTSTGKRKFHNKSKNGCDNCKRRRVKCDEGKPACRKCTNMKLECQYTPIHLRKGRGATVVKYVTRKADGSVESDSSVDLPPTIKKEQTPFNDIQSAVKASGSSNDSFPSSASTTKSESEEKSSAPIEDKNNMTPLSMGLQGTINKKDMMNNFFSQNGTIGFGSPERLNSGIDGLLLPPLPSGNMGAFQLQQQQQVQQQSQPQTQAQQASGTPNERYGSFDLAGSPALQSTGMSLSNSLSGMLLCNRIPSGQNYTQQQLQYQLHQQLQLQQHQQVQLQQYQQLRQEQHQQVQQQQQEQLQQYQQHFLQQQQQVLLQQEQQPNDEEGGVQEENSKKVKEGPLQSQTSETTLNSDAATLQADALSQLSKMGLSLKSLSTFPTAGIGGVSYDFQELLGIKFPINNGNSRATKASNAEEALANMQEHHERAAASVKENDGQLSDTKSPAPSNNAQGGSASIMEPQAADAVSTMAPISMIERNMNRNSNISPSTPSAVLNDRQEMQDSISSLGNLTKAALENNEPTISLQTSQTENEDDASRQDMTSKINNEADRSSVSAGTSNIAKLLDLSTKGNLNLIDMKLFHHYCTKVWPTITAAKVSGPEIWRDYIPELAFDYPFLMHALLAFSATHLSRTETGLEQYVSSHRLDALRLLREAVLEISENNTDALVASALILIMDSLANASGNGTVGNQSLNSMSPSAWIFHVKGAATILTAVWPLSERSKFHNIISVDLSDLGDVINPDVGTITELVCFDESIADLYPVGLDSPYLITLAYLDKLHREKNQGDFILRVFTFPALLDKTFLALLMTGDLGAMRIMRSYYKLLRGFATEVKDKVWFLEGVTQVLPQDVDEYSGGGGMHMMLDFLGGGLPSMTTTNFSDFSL
Experimental: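 Universal 'all 10-mer' protein binding microarrays (Agilent AMADID 015681) probed with GST-tagged S. cerevisiae TFs (full-length or DBD) made by in vitro transcription/translation (PURExpress), about 100-200 nM. Bound TF was detected with fluorescent anti-GST. Each ungapped 8-mer (which stands for itself and its reverse complement) is scored by the PBM enrichment score (E-score), a modified Wilcoxon-Mann-Whitney statistic from -0.5 to +0.5, computed with the Universal PBM Analysis Suite. Scale: above 0.35 generally sequence-specific binding.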

Sequence | PBM E-score
CACGTATC | 0.132
CATACAAG | -0.192
CTGCGACC | -0.164
CACGACGG | 0.129
CTCGTACA | 0.489
TAACGTTA | 0.102
ACGAGGGC | 0.388
ATCTTCCG | 0.168
CTCTCCAA | -0.0403
ATGAACGG | 0.261
CGTTGCTA | 0.0827
CGCCTTAC | 0.155
TACGAGTA | 0.453
ATCAGTGC | -0.0682
AAGAGGAC | -0.242
ATTAAACG | 0.461
AACGACAA | 0.402
AGTATGAA | 0.00208
CTTCGTAA | 0.427
AATACGCT | 0.212
AGACGACG | 0.237
ACGAGCTC | 0.404

Sequence | PBM E-score
AACGCAAT | 0.138
ACACGGGA | -0.129
CGGAAGCC | -0.0575
CTATTTAC | 0.104
TAGTACCA | -0.148
AAACCTGT | 0.225
AGTTCGTG | 0.158
TAAATTGA | -0.0257
CACACACC | 0.0034
GCCAGACC | -0.138
GGTACGCA | 0.252
GTTACGGA | 0.233
CAGTCGTA | 0.416
CTCGTAAC | 0.425
GTAAACCA | 0.0531
ATTATGAG | -0.102
AGTAAACC | -0.0507
CCTCGTGC | 0.0326
ATGAGTGG | -0.126
CGTATGTA | 0.387
CGTACATA | 0.415
CCATACGC | 0.322

Sequence | PBM E-score
CACTTTCA | -0.151
AGTATGGA | -0.128
CGGTAAAC | 0.206
ATCTCGTC | 0.123
AACGATGA | 0.387
ATCCGAGG | 0.18
AACGAGGC | 0.444
GCCGAGAA | 0.068
CGCAAATA | 0.0612
AGTTTGGA | -0.014
CCCGTACC | 0.383
TGCGGCAA | -0.127
AGGTTCGG | 0.022
CACGTACG | 0.346
AAACGCTG | 0.244
GCATACAA | -0.0164
AAGACTCA | -0.172
AGACCCAT | -0.186
AGCGGGTC | -0.0751
ATCATACG | 0.383
CATGTTAA | 0.0636
AGCCGTAT | 0.378

Sequence | PBM E-score
ATTGTATC | -0.2
AACGAACG | 0.419
TAGATTAA | 0.104
TAAGACAA | 0.0602
GTAAACTA | 0.172
ATCATACC | -0.02
ACCGAATA | 0.0988
CCCTCGGA | 0.195
AGGTACGA | 0.47
GTGCGTTA | 0.0729
ATTGGATG | 0.03
CGTTTACA | 0.441
GGGTTCAA | -0.157
CGCCGTAA | 0.285
CTAGCCCA | -0.335
AAACGACG | 0.476
AGAGTGGG | 0.0465
AATTCGTA | 0.433
CCGAACCG | 0.0623
AAGTCGTC | 0.121
